# Reference: PubChem BioAssay
# The source made the active and inactive calls.
# Assays:
# [1] = tested on: Plasmodium falciparum Sir2 (PF13_0152, Sir2A); assay: Plasmodium falciparum Sir2A binding compounds – biochemical, small-molecule microarray, 635 nm fluorescence, primary screen (AID 1098); conditions: fluorescence 635 nm, higher = more signal;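 further: score merges spot fluorescence intensity with its signal-to-noise ratio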
# [2] = probe aDKK1 binding to arrayed compounds – biochemical, biotinylated probe, 635/667 nm fluorescence, primary screen (AID 1099); conditions: small-molecule microarray, higher = more signal;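 further: score merges 667nm spot fluorescence with signal to noise across triplicate slides; reference of the scale not given here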
# [3] = probe aCHRDL2 binding to arrayed compounds – biochemical, biotinylated probe, 635/667 nm fluorescence, primary screen (AID 1100); conditions: small-molecule microarray, higher = more signal
# [4] = change in splice reporter luminescence, either direction, cell-based, HEK293, spliceosome inhibition project, primary screen (AID 1101); conditions: HEK293 splicing luciferase reporter, 24 h, higher = more signal, called active from +8 up or from −8 down;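 further: HEK293 cells carrying a splicing-competent luciferase reporter gene; test concentration not given here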
# [5] = molecular target: Fibroblast growth factor 10 (Homo sapiens) (UniProt O15520); assay: compounds binding fibroblast growth factor 10 – biochemical, small-molecule microarray, 635 nm fluorescence, primary screen (AID 1102); conditions: FGF10 binding, fluorescence 635 nm, higher = more signal
# Chain of Fibroblast growth factor 10 (Homo sapiens) (O15520 whole entry, looked up): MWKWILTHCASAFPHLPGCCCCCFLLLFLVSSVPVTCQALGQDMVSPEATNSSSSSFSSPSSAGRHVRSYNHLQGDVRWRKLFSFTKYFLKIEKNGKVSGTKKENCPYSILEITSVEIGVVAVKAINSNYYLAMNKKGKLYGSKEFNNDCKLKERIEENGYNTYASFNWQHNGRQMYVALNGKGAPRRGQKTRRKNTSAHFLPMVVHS
# [6] = tested on: glycogen synthase kinase-3 (GSK3A per assay name; protocol says GSK3B); assay: compounds binding glycogen synthase kinase-3 – biochemical, small-molecule microarray, 635 nm fluorescence, GSK3A, primary screen (AID 1103); conditions: fluorescence 635 nm, higher = more signal; further: the record names both GSK3A and GSK3B
# [7] = molecular target: Epidermal growth factor receptor (Homo sapiens) (UniProt P00533); assay: compounds binding epidermal growth factor receptor – biochemical, small-molecule microarray, 635 nm fluorescence, primary screen (AID 1104); conditions: EGFR binding, higher = more signal;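 further: score merges 667 nm emission intensity with spot signal to noise over triplicate slides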
# Chain of Epidermal growth factor receptor (Homo sapiens) (P00533 whole entry, looked up): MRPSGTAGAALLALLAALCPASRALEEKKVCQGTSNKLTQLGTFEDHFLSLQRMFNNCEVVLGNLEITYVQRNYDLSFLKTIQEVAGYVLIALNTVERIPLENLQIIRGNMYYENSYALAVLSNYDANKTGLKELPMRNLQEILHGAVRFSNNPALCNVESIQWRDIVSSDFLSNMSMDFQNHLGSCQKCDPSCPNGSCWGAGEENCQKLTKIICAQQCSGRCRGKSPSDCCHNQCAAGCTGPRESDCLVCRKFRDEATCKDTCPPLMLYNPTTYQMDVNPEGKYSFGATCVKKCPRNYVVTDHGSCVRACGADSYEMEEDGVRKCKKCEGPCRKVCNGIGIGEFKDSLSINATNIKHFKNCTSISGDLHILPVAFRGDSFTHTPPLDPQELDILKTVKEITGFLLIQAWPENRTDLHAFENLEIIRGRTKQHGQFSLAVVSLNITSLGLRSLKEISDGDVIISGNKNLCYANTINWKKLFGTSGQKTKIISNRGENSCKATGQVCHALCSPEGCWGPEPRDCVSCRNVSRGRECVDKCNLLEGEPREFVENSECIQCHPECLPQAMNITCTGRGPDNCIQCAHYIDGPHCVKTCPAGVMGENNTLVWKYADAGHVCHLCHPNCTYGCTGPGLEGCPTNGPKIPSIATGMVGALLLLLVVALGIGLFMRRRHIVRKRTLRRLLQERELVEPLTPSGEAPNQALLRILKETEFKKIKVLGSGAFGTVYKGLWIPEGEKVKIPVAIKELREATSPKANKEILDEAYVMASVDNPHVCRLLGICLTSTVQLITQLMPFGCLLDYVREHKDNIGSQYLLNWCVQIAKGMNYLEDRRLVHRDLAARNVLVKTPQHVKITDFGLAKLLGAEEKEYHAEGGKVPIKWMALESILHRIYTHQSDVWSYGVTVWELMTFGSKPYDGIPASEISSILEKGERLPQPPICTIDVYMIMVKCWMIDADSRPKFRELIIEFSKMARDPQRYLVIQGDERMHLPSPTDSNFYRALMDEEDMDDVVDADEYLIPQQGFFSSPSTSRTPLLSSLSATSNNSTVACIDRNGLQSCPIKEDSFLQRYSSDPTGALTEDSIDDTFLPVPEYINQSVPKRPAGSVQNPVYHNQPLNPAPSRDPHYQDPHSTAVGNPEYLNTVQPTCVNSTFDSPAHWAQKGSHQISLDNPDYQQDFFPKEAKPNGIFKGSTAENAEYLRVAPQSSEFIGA
# [8] = molecular target: Follistatin-related protein 3 (Homo sapiens) (UniProt O95633); assay: compounds binding follistatin-related protein 3 – biochemical, small-molecule microarray, 635 nm fluorescence, primary screen (AID 1105); conditions: FSTL3 binding, higher = more signal;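 further: score merges emission near 667 nm and signal to noise per printed spot across three slides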
# Chain of Follistatin-related protein 3 (Homo sapiens) (O95633 whole entry, looked up): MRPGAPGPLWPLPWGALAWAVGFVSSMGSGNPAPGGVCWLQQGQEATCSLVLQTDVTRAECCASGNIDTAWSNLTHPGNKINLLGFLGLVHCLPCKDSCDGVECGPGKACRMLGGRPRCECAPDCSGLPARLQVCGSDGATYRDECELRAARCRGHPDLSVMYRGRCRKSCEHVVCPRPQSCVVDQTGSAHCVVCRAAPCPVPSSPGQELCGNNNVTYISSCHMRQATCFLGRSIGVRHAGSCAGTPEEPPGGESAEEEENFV
# [9] = molecular target: Dickkopf-related protein 1 (Homo sapiens) (UniProt O94907); assay: small molecules binding DKK1 protein – biochemical, small-molecule microarray, 635 nm fluorescence scan, primary screen (AID 1106); conditions: higher = more signal;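 further: score merges emission near 667 nm with signal to noise over three replicate slides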
# Chain of Dickkopf-related protein 1 (Homo sapiens) (O94907 whole entry, looked up): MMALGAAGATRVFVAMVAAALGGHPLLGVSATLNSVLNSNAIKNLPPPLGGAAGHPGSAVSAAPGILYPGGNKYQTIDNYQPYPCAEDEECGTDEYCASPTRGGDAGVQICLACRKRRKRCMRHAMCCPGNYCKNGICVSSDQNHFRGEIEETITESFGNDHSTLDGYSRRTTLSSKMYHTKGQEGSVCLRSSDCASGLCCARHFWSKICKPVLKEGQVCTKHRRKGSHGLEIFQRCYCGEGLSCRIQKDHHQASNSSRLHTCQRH
# [10] = tested on: Inhibin beta A chain (activin A); assay: small molecules binding activin A – biochemical, small-molecule microarray, 635 nm fluorescence scan, primary screen (AID 1107); conditions: INHBA, higher = more signal;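 further: mouse activin A protein probed at 4.33 µg/mL on printed slides; score merges bound-protein fluorescence near 667 nm with spot signal-to-noise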
SMILES,composite z-score [1],composite z-score [2],composite z-score [3],z-score [4],composite z-score [5],composite z-score [6],composite z-score [7],composite z-score [8],composite z-score [9],composite z-score [10]
C=C(COC)C(=O)CC[C@H](OC(=O)c1ccccc1-c1ccccc1C(=O)O)c1ccc(OCCO)cc1,1.53,-0.203,0.0518,0.287 (inactive),1.35,0.667,-0.237,1.05,0.701,1.1
O=C(O)[C@@]1(Cc2ccccc2)COC(c2ccc(OCCCO)cc2)=N1,1.01,0.413,0.988,0.483 (inactive),-0.38,-0.835,-0.645,-1.14,-0.91,0.53
[N-]=[N+]=NCc1ccccc1[C@H]1OC(c2ccc(OCCCO)cc2)=N[C@@]1(Cc1ccccc1N=[N+]=[N-])C(=O)N1CCCCC1,1.31,1.11,1.06,0.532 (inactive),1.42,1.29,0.363,1.25,0.256,1.23
COc1ccccc1CN1C(=O)c2ccccc2[C@@]2(Cc3ccccc3N(C3CC3)C2=O)[C@@H]1c1ccc(CO)cc1,0.76,-0.0899,0.322,0.312 (inactive),-0.671,-0.928,-0.724,-0.279,-0.535,0.52
CC(C)(C)OC(=O)CC[C@]1(C(=O)O)COC(c2ccc(OCCCO)cc2)=N1,0.337,0.768,0.553,0.14 (inactive),-0.577,-0.69,-0.609,-1.2,-1.51,0.469
COC(=O)[C@@]1(Cc2ccc(F)cc2)[C@@H]2[C@@H](CC(=O)[C@H]2CC(=O)C(=O)N2CCCC2)CN1C(=O)c1ccccc1,1.16,0.942,0.807,-0.98 (inactive),1.11,1.3,-0.121,1.02,-0.0822,0.85
C=CCC(OC(C)=O)[C@@H]1[C@@H](N(Cc2ccc(-c3ccccc3)cc2)C(=O)Cc2ccc(OC)cc2)c2cc(OCCCO)ccc2N1C(=O)c1ccc(-c2ccccc2)cc1 (stereo not given in full),-0.0063,0.073,0.31,-0.757 (inactive),-0.0097,-0.15,-0.332,-0.0062,-0.18,1.22
CN1C(=O)C2C=CC(C(O)c3ccc(F)cc3)N(N3CCCCC3)C2C1=O (stereo not given),1.56,1.3,1.33,0.981 (inactive),0.252,0.432,-0.406,-0.0733,-1.3,1.23
C=C(C)[C@@H]1CC=C(C(O)C2C=CC3C(=O)N(C4CCCCC4)C(=O)C3N2Nc2ccc(OC)cc2)CC1 (stereo not given in full),1.37,0.326,0.826,-0.603 (inactive),1.03,1.31,0.367,1.37,0.21,0.918
COC(=O)C(CC#Cc1ccc2c(c1)[C@]1(C(=O)N2)[C@H](C(=O)N2CCc3cc(OC)c(OC)cc3C2)[C@H]2C(=O)O[C@H](c3ccccc3)[C@H](c3ccccc3)N2[C@@H]1c1ccc(O)cc1)C(=O)OC,1.06,0.432,0.417,0.362 (inactive),1.4,1.35,0.919,1.43,1.71,-0.227
CN(C)CCCN1C(=O)[C@@]2(Cc3ccccc31)c1ccccc1C(=O)N(Cc1ccccc1)[C@H]2c1ccc(CO)cc1,0.74,-0.152,0.113,-0.773 (inactive),-0.622,0.54,-0.306,0.408,0.0366,0.799
O=C(C=C(CC(O)c1cccc(Cl)c1)OCCF)OCCF (stereo not given),1.87,0.558,0.913,-0.985 (inactive),-0.357,-0.571,-0.737,-0.863,-0.735,1.31
C=C(CCCC)/C(=C/C[C@@H](OC(=O)c1ccncc1)c1ccccc1OCCO)c1cc(C(=O)OC)ccc1OC,0.96,-0.0551,-0.133,-0.322 (inactive),0.659,0.272,0.145,0.422,0.135,0.851
OCc1ccc(-c2cc[n+](Cc3cccc(OC(F)(F)F)c3)cc2)cc1,0.802,0.44,0.854,1.36 (inactive),0.981,0.869,1.33,1.48,1.56,1.93
C[N+](C)(C)CCCC[C@@H]1NC(=O)[C@H]2C[C@@H](C(=O)NCCCCCCN)[C@@H](c3cccc(OCCO)c3)N2C1=O,1.56,1.82,0.984,-0.481 (inactive),1.17,1.33,0.717,1.28,1.27,1.63
COc1ccc(CCNC(=O)[C@@H]2c3ccccc3C(=O)N(Cc3ccccc3C(F)(F)F)[C@H]2c2ccc(CO)cc2)cc1,1.46,-0.0126,0.946,0.609 (inactive),0.176,0.013,-1.01,-0.348,-0.814,0.288

SMILES,composite z-score [1],composite z-score [2],composite z-score [3],z-score [4],composite z-score [5],composite z-score [6],composite z-score [7],composite z-score [8],composite z-score [9],composite z-score [10]
COC(=O)C(CC#Cc1ccc2c(c1)[C@]1(C(=O)N2)[C@H](c2ccc(OCCO)cc2)N2[C@H](c3ccccc3)[C@H](c3ccccc3)OC(=O)[C@H]2[C@@H]1C(=O)O)C(=O)OC,1.78,1.18,0.931,-0.609 (inactive),0.809,1.03,0.194,0.808,0.119,0.765
C=C(CCCC)/C(=C/C[C@H](OC(=O)c1ccncc1)c1ccc(CO)o1)c1cc(C(=O)OC)ccc1OC,1.21,0.0946,-0.125,0.84 (inactive),0.565,1.26,0.356,0.928,0.575,0.554
COC(=O)[C@@]1(Cc2ccc(F)cc2)[C@H]2c3cc(C(=O)N(C)C)n(CCSCCO)c3C[C@H]2CN1C(=O)c1ccccc1,0.74,0.983,1.02,-1.22 (inactive),0.438,0.266,0.168,0.322,-0.0642,0.655
CCCc1cc2c(n1Cc1ccc(OC)cc1)C(C)C1CN(C(=O)c3ccccc3)C(C)(C(=O)OC)C21 (stereo not given),0.862,1.27,1.59,-1.94 (inactive),0.303,0.482,-0.409,0.324,-1.71,1.43
COC(=O)C(CC#Cc1ccc2c(c1)[C@]1(C(=O)N2)[C@H](c2ccc(O)cc2)N2[C@H](c3ccccc3)[C@H](c3ccccc3)OC(=O)[C@H]2[C@@H]1C(N)=O)C(=O)OC,-0.532,-0.207,0.613,-0.192 (inactive),-1.48,-1.29,-0.856,-1.89,-0.841,-0.611
COc1cc2c(cc1OC)CN(C(=O)[C@@H]1[C@H]3C(=O)O[C@H](c4ccccc4)[C@H](c4ccccc4)N3[C@H](c3ccc(OCCO)cc3)[C@@]13C(=O)Nc1ccc(C#CCCO)cc13)CC2,1.18,-0.0226,0.772,-0.921 (inactive),1.28,1.27,0.714,1.23,0.646,0.638
COC(=O)[C@@]1(Cc2ccccc2)[C@H]2c3cc(C(=O)N4CCCC4)n(Cc4ccccc4)c3C[C@H]2CN1C(=O)c1ccccc1,1.1,0.854,0.94,-2.8 (inactive),1.12,0.882,0.0075,0.96,-0.197,0.675
CCOC(=O)C[C@H]1[C@H](OC(=O)c2ccccc2-c2ccccc2)[C@@H](NC(=O)c2ccccc2)c2cc(OCCCO)ccc2N1C(=O)Cc1ccc(OC)cc1,0.0521,-0.0327,0.0247,-0.269 (inactive),0.0268,-0.519,-0.104,-0.183,-0.0633,0.264
COc1cc2c(cc1OC)CN(C(=O)[C@@H]1[C@H]3C(=O)O[C@H](c4ccccc4)[C@H](c4ccccc4)N3[C@H](c3ccc(O)cc3)[C@@]13C(=O)Nc1ccc(C#CCNC(N)=O)cc13)CC2,0.55,-0.053,0.0095,-0.256 (inactive),0.641,-0.566,0.0967,0.694,-0.162,0.849
O=C1C[C@@](C(=O)NCc2ccccc2)(c2ccc([N+](=O)[O-])cc2)[C@@H](c2ccc(CO)cc2I)N1C1CCCCC1,0.838,1.78,0.652,-0.551 (inactive),0.7,1.16,0.768,1.33,0.876,0.654
O=C1O[C@@H](c2ccccc2)[C@@H](c2ccccc2)N2[C@@H](c3ccc(O)cc3)[C@]3(C(=O)Nc4ccc(C#CC5(O)CCCCCC5)cc43)[C@@H](C(=O)N3CCN(c4ncccn4)CC3)[C@H]12,0.479,-0.125,-0.127,-0.453 (inactive),0.74,0.709,-0.0042,0.639,0.226,-0.293
C=CC[C@]1(C(=O)N2CCOCC2)N=C(c2ccc(OCCCO)cc2)O[C@H]1c1ccccc1CN=[N+]=[N-],1.55,0.0557,0.948,-0.244 (inactive),1.24,0.0251,-0.124,0.879,-0.121,0.58
CC(C)CNC(=O)[C@@]1(c2ccc([N+](=O)[O-])cc2)CC(=O)N(C(C)C)[C@@H]1c1ccc(CO)cc1,0.832,-0.258,1.08,-0.372 (inactive),-1,-1.02,-0.362,-0.129,-1.59,0.07
CC(C)c1ccc(NN2C(C(O)c3ccccn3)C=CC3C(=O)N(c4ccccc4)C(=O)C32)cc1 (stereo not given),1.52,0.753,0.105,-0.684 (inactive),1.53,1.31,0.69,1.33,0.454,-0.75
COC(=O)[C@@]1(Cc2ccccc2)[C@H]2c3cc(C(=O)N(C)C)n(Cc4ccc(O)c(OC)c4)c3C[C@H]2CN1C(=O)c1ccccc1,1.37,0.722,0.295,-6.3 (inactive),-0.27,0.255,-0.34,0.764,-0.65,0.637
COc1ccc(C(=O)Nc2ccc(CN3C(=O)[C@@]4(O[C@@H](CC(=O)N5Cc6ccccc6C[C@H]5CO)[C@H]([Si](C)(C)c5ccc(OC)cc5)[C@H]4C)c4ccccc43)cc2)cc1,1.33,-0.351,-0.342,-1.29 (inactive),1.01,0.81,1.05,1.19,0.628,0.673
